Data: the supplement of paper PMC10849652
About 8,800 targets were measured; listed, in parts, are those with a hit and a random draw of the rest. About 0.5% of all pairs of compound and target were hits.

How the values were obtained:
Assay in all cases: log2 fold change, soluble protein after heating vs DMSO (PISA); higher = thermal stabilisation; K562 lysate, 10 uM; active = over 0.2 and 3.5 SD of the protein, either way, in both replicates (recomputed)
alvocidib = compound: CN1CC[C@H](c2c(O)cc(O)c3c(=O)cc(-c4ccccc4Cl)oc23)[C@H](O)C1 [alvocidib]
Outline: (§1)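 Quantification was by TMTpro 16plex LC-MS/MS with equalised channel sums, applied to the supernatant after 21,000xg for 90 min. Samples were crude K562 extract at 1 mg/mL protein in PBS pH 7.4 with 1 mM MgCl2, treated with 10 μM compound for 30 min, heated for 3 min across 48°C-58°C, pooled and brought to 0.5% NP-40 at 4°C. Values are log-two fold changes in thermal stability relative to solvent controls, from duplicates.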

Tubastatin A = compound: CN1CCc2c(c3ccccc3n2Cc2ccc(C(=O)NO)cc2)C1 [Tubastatin A]
Outline: as §1

[1] = compound: CNC(=O)C1=CC=CC=C1NC2=NC(=NC=C2Cl)NC3=C(C=C(C=C3)N4CCOCC4)OC
Outline: as §1

defactinib = compound: CNC(=O)c1ccc(Nc2ncc(C(F)(F)F)c(NCc3nccnc3N(C)S(C)(=O)=O)n2)cc1 [defactinib]
Outline: as §1

[2] = compound: CNc1nc(-c2ccc3c(N)n[nH]c3c2)cc(N2C[C@@H](C(=O)NC3CCCCC3)CC[C@H]2C)n1
Outline: as §1

encorafenib = compound: COC(=O)N[C@@H](C)CNc1nccc(-c2cn(C(C)C)nc2-c2cc(Cl)cc(NS(C)(=O)=O)c2F)n1 [encorafenib]
Outline: as §1

[3] = compound: COC(=O)[C@H](CCSC)NC(=O)C1=C(C=C(C=C1)NC[C@H](CS)N)C2=CC=CC=C2
Outline: as §1

alisertib = compound: COc1cc(Nc2ncc3c(n2)-c2ccc(Cl)cc2C(c2c(F)cccc2OC)=NC3)ccc1C(=O)O [alisertib]
Outline: as §1

[4] = compound: COc1cc2nc(-c3cc(F)ccc3O)nc(N[C@@H]3CNC[C@H]3C(C)(C)O)c2cc1OC
Outline: as §1

gefitinib = compound: COc1cc2ncnc(Nc3ccc(F)c(Cl)c3)c2cc1OCCCN1CCOCC1 [gefitinib]
Outline: as §1

lapatinib = compound: CS(=O)(=O)CCNCc1ccc(-c2ccc3ncnc(Nc4ccc(OCc5cccc(F)c5)c(Cl)c4)c3c2)o1 [lapatinib]
Outline: as §1

pictilisib = compound: CS(=O)(=O)N1CCN(Cc2cc3nc(-c4cccc5[nH]ncc45)nc(N4CCOCC4)c3s2)CC1 [pictilisib]
Outline: as §1

crizotinib = compound: C[C@@H](Oc1cc(-c2cnn(C3CCNCC3)c2)cnc1N)c1c(Cl)ccc(F)c1Cl [crizotinib]
Outline: as §1

[5] = compound: C[C@H](C1=CC=C(C=C1)C(=O)NC2=C3C=CNC3=NC=C2)N
Outline: as §1

duvelisib = compound: C[C@H](Nc1ncnc2nc[nH]c12)c1cc2cccc(Cl)c2c(=O)n1-c1ccccc1 [duvelisib]
Outline: as §1

gandotinib = compound: Cc1cc(Nc2cc(CN3CCOCC3)c3nc(C)c(Cc4ccc(Cl)cc4F)n3n2)n[nH]1 [gandotinib]
Outline: as §1

tozasertib = compound: Cc1cc(Nc2cc(N3CCN(C)CC3)nc(Sc3ccc(NC(=O)C4CC4)cc3)n2)n[nH]1 [tozasertib]
Outline: as §1

doramapimod = compound: Cc1ccc(-n2nc(C(C)(C)C)cc2NC(=O)Nc2ccc(OCCN3CCOCC3)c3ccccc23)cc1 [doramapimod]
Outline: as §1

bafetinib = compound: Cc1ccc(NC(=O)c2ccc(CN3CC[C@H](N(C)C)C3)c(C(F)(F)F)c2)cc1Nc1nccc(-c2cncnc2)n1 [bafetinib]
Outline: as §1

[6] = compound: Cc1cccc(CC(=O)N2CCc3c2ccc(-c2cn(C)c4ncnc(N)c24)c3F)n1
Outline: as §1

Measured: log2 fold change

NUF2 (UniProt Q9BZD4)
Sequence of UniProt Q9BZD4 (Q9BZD4 whole entry, looked up): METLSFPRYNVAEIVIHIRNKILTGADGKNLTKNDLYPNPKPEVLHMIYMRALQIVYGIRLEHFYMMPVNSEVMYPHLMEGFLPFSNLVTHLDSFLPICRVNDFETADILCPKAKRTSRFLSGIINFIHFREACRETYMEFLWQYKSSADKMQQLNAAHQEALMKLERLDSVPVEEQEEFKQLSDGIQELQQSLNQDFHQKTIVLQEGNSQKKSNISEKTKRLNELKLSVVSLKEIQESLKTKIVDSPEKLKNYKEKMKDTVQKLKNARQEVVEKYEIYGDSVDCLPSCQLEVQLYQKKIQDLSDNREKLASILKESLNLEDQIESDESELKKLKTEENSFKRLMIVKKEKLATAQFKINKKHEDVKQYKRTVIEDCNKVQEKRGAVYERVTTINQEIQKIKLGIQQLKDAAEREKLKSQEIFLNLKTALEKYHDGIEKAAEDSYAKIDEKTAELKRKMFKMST
inactive: alvocidib 0 | Tubastatin A -0.13 | [1] 0.03 | defactinib 0.021 | [2] -0.007 | encorafenib 0.027 | alisertib -0.012 | [4] 0.013 | gefitinib -0.033 | lapatinib -0.002 | pictilisib -0.028 | crizotinib -0.024 | [5] -0.023 | duvelisib -0.019 | gandotinib -0.103 | tozasertib 0.023 | doramapimod 0.008 | bafetinib -0.087 | [6] 0.053
active: [3] 0.264

NNT (UniProt Q13423)
active: gandotinib -0.445
inactive: alvocidib 0.006 | Tubastatin A 0.035 | [1] 0.021 | defactinib -0.005 | [2] -0.04 | encorafenib -0.018 | [3] -0.017 | alisertib -0.001 | [4] 0.021 | gefitinib 0.012 | lapatinib -0.047 | pictilisib -0.046 | crizotinib 0.03 | [5] 0.013 | duvelisib 0.039 | tozasertib -0.014 | doramapimod 0.011 | bafetinib -0.006 | [6] 0.003

N6AMT1 (UniProt Q9Y5N5)
Sequence of UniProt Q9Y5N5 (Q9Y5N5 whole entry, looked up, one chain of several): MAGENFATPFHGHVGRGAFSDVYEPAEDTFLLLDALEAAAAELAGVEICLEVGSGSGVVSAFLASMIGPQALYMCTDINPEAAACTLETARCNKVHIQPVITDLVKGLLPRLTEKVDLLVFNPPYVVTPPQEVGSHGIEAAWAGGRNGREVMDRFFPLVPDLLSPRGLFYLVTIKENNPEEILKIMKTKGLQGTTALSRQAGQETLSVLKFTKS
active: defactinib 0.361 | [5] 0.34
inactive: alvocidib 0.062 | Tubastatin A 0.026 | [1] 0.048 | [2] 0.021 | encorafenib -0.011 | [3] 0.069 | alisertib -0.084 | [4] 0.004 | gefitinib -0.045 | lapatinib -0.018 | pictilisib -0.038 | crizotinib -0.02 | duvelisib -0.017 | gandotinib -0.033 | tozasertib 0.008 | doramapimod 0.014 | bafetinib -0.109 | [6] -0.098

NOSIP (UniProt Q9Y314)
Sequence of UniProt Q9Y314 (Q9Y314 whole entry, looked up): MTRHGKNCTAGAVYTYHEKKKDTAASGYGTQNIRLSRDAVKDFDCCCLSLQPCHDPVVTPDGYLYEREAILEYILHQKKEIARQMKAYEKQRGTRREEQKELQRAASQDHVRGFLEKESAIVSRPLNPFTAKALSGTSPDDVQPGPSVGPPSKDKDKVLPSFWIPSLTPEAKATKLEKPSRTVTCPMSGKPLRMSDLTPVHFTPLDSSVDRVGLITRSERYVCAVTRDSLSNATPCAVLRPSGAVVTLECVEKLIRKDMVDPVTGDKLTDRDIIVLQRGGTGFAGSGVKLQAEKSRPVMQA
inactive: alvocidib -0.02 | Tubastatin A -0.156 | [1] 0.018 | defactinib 0.05 | [2] 0.004 | encorafenib 0.014 | [3] 0.02 | alisertib -0.016 | [4] 0.015 | gefitinib -0.049 | lapatinib -0.03 | pictilisib -0.042 | crizotinib -0.026 | [5] 0.02 | duvelisib -0.004 | gandotinib 0.017 | tozasertib -0.053 | doramapimod 0.013 | bafetinib -0.003 | [6] 0.038

NARS2 (UniProt Q96I59)
Sequence of UniProt Q96I59 (Q96I59 whole entry, looked up): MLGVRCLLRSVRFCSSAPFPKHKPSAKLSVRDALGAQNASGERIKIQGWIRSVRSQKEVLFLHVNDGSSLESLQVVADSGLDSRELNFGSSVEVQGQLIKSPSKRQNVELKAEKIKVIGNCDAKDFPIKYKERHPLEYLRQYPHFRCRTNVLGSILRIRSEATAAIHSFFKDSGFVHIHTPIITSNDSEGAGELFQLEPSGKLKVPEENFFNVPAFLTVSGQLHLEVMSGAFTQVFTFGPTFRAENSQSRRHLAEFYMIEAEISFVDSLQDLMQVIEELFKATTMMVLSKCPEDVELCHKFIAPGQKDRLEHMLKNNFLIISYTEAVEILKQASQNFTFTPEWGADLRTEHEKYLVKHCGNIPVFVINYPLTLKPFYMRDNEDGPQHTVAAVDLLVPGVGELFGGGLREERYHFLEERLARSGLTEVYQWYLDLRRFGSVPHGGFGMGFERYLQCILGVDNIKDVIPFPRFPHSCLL
inactive: alvocidib 0.013 | Tubastatin A -0.157 | [1] -0.046 | defactinib 0.014 | [2] -0.04 | encorafenib -0.01 | [3] 0.039 | alisertib -0.006 | [4] -0.01 | gefitinib -0.016 | lapatinib 0.039 | pictilisib -0.132 | crizotinib -0.034 | [5] 0.039 | duvelisib -0.002 | gandotinib -0.058 | tozasertib 0.013 | doramapimod -0.01 | bafetinib -0.053 | [6] 0.024

PAK4 (UniProt O96013)
Sequence of UniProt O96013 (O96013 whole entry, looked up): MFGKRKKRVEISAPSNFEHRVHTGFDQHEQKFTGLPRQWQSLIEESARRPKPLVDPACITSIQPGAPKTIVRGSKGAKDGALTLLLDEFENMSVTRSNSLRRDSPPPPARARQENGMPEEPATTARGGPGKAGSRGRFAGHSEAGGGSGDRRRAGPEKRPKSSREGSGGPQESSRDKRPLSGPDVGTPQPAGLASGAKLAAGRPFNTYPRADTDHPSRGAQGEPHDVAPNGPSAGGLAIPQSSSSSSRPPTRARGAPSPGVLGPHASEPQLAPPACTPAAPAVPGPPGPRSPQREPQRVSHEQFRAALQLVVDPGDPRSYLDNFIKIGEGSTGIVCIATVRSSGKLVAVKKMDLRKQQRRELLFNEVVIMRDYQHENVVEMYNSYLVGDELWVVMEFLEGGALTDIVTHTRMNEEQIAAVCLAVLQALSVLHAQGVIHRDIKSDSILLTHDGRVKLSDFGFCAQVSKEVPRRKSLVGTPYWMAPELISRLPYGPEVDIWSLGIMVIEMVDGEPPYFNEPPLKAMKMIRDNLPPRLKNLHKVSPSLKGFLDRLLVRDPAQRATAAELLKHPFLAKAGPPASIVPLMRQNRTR
active: gandotinib 0.709
inactive: alvocidib -0.019 | Tubastatin A -0.038 | [1] 0.27 | defactinib 0.441 | [2] -0.021 | encorafenib -0.173 | [3] -0.057 | alisertib 0.002 | [4] 0.241 | gefitinib -0.027 | lapatinib -0.147 | pictilisib 0.139 | crizotinib 0.037 | [5] 0.163 | duvelisib 0.05 | tozasertib 0.18 | doramapimod -0.236 | bafetinib -0.011 | [6] -0.12

NFAT5 isoform 5 (UniProt O94916)
Sequence of UniProt O94916 (O94916 whole entry, looked up): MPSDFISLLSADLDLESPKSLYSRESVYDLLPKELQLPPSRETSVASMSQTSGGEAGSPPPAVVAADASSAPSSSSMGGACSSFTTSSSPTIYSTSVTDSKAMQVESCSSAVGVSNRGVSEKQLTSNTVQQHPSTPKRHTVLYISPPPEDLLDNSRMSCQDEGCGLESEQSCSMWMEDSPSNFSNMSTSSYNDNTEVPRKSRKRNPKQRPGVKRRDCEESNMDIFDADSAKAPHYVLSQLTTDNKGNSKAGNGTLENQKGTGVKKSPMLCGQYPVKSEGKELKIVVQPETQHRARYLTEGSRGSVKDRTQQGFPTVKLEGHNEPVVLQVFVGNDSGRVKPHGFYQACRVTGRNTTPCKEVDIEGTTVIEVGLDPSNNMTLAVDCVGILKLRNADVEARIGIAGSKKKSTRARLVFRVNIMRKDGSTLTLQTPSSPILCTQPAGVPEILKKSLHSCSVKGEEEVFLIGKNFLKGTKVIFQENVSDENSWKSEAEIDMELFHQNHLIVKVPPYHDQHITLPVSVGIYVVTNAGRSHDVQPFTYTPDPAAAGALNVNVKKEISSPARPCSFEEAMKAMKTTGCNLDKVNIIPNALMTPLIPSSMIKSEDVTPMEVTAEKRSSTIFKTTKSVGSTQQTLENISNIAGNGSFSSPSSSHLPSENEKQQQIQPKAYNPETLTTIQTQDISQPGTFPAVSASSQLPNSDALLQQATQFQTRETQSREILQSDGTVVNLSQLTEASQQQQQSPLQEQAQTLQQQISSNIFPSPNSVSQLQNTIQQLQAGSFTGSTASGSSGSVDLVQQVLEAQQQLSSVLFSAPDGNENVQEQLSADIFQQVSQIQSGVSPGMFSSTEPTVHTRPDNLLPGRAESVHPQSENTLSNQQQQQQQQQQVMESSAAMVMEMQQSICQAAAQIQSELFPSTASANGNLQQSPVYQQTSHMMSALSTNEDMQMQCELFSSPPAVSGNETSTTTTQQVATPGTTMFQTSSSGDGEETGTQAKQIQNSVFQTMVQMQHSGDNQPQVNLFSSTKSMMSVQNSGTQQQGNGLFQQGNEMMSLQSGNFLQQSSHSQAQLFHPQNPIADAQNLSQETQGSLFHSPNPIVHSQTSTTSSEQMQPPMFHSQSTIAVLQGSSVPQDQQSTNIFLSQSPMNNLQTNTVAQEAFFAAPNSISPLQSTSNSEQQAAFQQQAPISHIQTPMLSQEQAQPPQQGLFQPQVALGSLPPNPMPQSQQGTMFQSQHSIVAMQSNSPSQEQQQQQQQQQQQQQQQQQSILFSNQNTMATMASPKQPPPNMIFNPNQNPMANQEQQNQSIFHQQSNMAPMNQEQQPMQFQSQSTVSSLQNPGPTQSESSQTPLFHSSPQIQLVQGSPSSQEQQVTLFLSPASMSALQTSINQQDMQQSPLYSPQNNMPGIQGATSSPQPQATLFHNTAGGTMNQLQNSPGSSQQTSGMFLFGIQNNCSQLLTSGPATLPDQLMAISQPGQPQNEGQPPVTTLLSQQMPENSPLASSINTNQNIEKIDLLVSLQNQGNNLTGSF
inactive: alvocidib -0.026 | Tubastatin A 0.003 | [1] -0.027 | defactinib 0.007 | [2] 0.077 | encorafenib 0.043 | [3] -0.041 | alisertib -0.072 | [4] -0.01 | lapatinib 0.033 | pictilisib -0.002 | crizotinib 0.053 | [5] -0.053 | duvelisib -0.041 | gandotinib 0.045 | tozasertib -0.039 | doramapimod 0.007 | bafetinib -0.041 | [6] 0.008
active: gefitinib 0.454

NPTN (UniProt Q9Y639)
Sequence of UniProt Q9Y639 (Q9Y639 whole entry, looked up): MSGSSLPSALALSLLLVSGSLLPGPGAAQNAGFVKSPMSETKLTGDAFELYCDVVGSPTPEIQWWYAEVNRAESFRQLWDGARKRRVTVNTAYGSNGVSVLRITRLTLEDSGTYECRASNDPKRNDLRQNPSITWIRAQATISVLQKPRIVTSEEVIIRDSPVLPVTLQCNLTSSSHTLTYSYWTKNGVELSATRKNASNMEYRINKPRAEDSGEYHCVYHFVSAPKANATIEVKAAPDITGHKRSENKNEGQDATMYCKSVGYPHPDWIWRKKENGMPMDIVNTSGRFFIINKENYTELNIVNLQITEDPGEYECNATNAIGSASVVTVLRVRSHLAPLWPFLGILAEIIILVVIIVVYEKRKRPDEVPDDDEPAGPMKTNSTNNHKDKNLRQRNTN
inactive: alvocidib -0.023 | Tubastatin A -0.01 | [1] 0 | defactinib -0.185 | [2] 0.03 | encorafenib -0.023 | [3] 0.015 | alisertib 0.011 | [4] 0.042 | gefitinib 0.024 | lapatinib -0.057 | pictilisib -0.045 | crizotinib -0.058 | [5] -0.011 | duvelisib 0.049 | gandotinib 0.003 | tozasertib 0.007 | doramapimod 0.056 | bafetinib -0.029 | [6] 0.011

PARG (UniProt Q86W56)
inactive: alvocidib 0.03 | Tubastatin A -0.055 | [1] 0.029 | defactinib 0.041 | [2] -0.016 | encorafenib 0.027 | [3] 0.042 | alisertib 0 | [4] 0.01 | gefitinib 0.046 | lapatinib 0.017 | pictilisib -0.035 | crizotinib -0.058 | [5] 0.047 | duvelisib -0.02 | gandotinib -0.065 | tozasertib -0.033 | doramapimod 0.005 | bafetinib -0.004 | [6] -0.01

MT-ND1 (UniProt P03886)
inactive: alvocidib -0.149 | Tubastatin A -0.037 | [1] 0.043 | defactinib 0.081 | [2] 0.014 | encorafenib 0.046 | [3] -0.051 | alisertib 0.032 | [4] -0.073 | gefitinib 0.087 | lapatinib -0.025 | pictilisib -0.03 | crizotinib -0.062 | duvelisib -0.052 | gandotinib 0.061 | tozasertib -0.074 | doramapimod 0.041 | bafetinib 0.022 | [6] 0.007
active: [5] -0.342

NUCB2 (UniProt P80303)
Sequence of UniProt P80303 (P80303 whole entry, looked up): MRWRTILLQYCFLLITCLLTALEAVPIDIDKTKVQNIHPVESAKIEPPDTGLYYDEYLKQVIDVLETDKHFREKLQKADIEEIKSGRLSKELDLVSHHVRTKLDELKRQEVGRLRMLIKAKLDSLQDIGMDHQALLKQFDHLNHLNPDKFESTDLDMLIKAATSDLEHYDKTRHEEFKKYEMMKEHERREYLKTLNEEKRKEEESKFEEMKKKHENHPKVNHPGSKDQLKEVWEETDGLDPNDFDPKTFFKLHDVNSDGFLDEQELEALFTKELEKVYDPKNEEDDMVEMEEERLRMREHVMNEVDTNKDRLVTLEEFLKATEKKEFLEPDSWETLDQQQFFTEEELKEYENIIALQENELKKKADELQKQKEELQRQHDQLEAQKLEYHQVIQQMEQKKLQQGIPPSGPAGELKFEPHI
inactive: alvocidib 0.061 | Tubastatin A 0.036 | [1] 0.007 | defactinib -0.039 | [2] 0.005 | encorafenib 0.001 | [3] -0.027 | alisertib 0.003 | [4] 0.014 | gefitinib 0.004 | lapatinib -0.006 | pictilisib -0.006 | crizotinib 0.041 | duvelisib 0.008 | gandotinib -0.044 | tozasertib 0.003 | doramapimod -0.024 | bafetinib -0.022 | [6] -0.126
active: [5] 0.253

MRPL51 (UniProt Q4U2R6)
inactive: alvocidib -0.039 | Tubastatin A -0.018 | [1] 0.016 | defactinib 0.198 | [2] -0.002 | encorafenib 0.088 | [3] -0.208 | alisertib -0.005 | [4] -0.005 | gefitinib -0.044 | lapatinib -0.051 | pictilisib -0.016 | crizotinib 0.056 | [5] -0.201 | duvelisib -0.004 | gandotinib 0.058 | tozasertib 0.083 | doramapimod -0.247 | bafetinib 0.02 | [6] 0.091

MYCBP2 (UniProt O75592)
inactive: alvocidib -0.046 | Tubastatin A -0.098 | [1] 0.024 | defactinib 0.019 | [2] 0.003 | encorafenib 0.055 | [3] -0.015 | alisertib 0.007 | [4] 0.032 | gefitinib -0.004 | lapatinib -0.042 | pictilisib -0.026 | crizotinib -0.07 | [5] -0.028 | duvelisib 0.023 | gandotinib 0.054 | tozasertib 0.023 | doramapimod 0.016 | bafetinib -0.004 | [6] 0.114

MYO1D (UniProt O94832)
inactive: alvocidib 0.026 | Tubastatin A -0.091 | [1] -0.006 | defactinib 0.048 | [2] -0.008 | encorafenib 0.058 | [3] -0.012 | alisertib -0.019 | [4] 0.012 | gefitinib -0.016 | lapatinib 0.014 | pictilisib -0.051 | crizotinib -0.035 | [5] 0.016 | duvelisib -0.028 | gandotinib -0.072 | tozasertib 0.01 | doramapimod 0.011 | bafetinib -0.041 | [6] -0.005

MTA1 (UniProt Q13330)
inactive: alvocidib 0.007 | Tubastatin A -0.045 | [1] 0.013 | defactinib 0.008 | [2] -0.01 | encorafenib -0.005 | [3] 0.098 | alisertib -0.026 | [4] 0.023 | gefitinib -0.023 | lapatinib -0.002 | pictilisib 0 | crizotinib -0.008 | [5] 0.001 | duvelisib -0.059 | gandotinib -0.067 | tozasertib -0.002 | doramapimod -0.009 | bafetinib 0.023 | [6] 0.017

NONO (UniProt Q15233)
Sequence of UniProt Q15233 (Q15233 whole entry, looked up): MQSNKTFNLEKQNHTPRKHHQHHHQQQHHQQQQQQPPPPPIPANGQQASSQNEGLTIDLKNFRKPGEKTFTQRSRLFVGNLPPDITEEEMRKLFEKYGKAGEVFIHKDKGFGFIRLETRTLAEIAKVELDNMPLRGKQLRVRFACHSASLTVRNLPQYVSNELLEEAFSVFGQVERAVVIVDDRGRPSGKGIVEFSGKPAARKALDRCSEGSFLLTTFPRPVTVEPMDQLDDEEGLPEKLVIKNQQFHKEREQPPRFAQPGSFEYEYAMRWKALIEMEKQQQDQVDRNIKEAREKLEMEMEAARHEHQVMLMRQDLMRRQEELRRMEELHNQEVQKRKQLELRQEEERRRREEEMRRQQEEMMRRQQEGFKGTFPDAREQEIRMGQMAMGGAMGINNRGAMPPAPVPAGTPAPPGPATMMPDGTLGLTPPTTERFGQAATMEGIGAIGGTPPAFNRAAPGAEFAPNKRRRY
inactive: alvocidib 0.049 | Tubastatin A -0.126 | [1] 0.04 | defactinib -0.01 | [2] 0.014 | encorafenib 0.011 | [3] 0.102 | alisertib 0.026 | [4] -0.004 | gefitinib 0.007 | lapatinib -0.004 | pictilisib 0.001 | crizotinib 0.011 | [5] 0.071 | duvelisib -0.01 | gandotinib -0.06 | tozasertib 0.028 | doramapimod -0.014 | bafetinib -0.033 | [6] -0.04
